The record followed here is PubChem BioAssay AID1259309 (ICCB-Longwood Screening Facility, Harvard Medical School, 2017).

Values joined by “and” are separate entries in the source; they are usually repeats but may differ in a detail not shown here. Equal values may be shown once. The campaign covered roughly 330,000 compounds. About 1,800 (0.55%) were called active. Rule as the data show it: active = growth inhibition above about 68%; inactive = the rest. The full list was thinned out, with actives kept by preference. Some compounds were tested as several samples or in several runs, with calls that do not always agree.

The test is described as follows: growth inhibition of ugtP-null S. aureus, primary screen, RN4220 ugtP deletion, OD600 (AID 1259309).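 Also: plate controls were untreated wells for no effect and antibiotic for full effect.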 Particulars: 16 h, stronger effect = higher value.
As for `O=C(C(=NO)n1cncn1)c1ccc(Cl)cc1Cl`, the growth inhibition is 18.1% (inactive). In the case of `COc1ccc(/C=C\C(=O)Oc2cccc(C=NNC(=O)Cc3ccc(OC)c(OC)c3)c2)cc1` it was 28.2% (inactive); in that of `O=C(Nc1ccccc1)C1CC=CC2CCN(Cc3ccc(Cl)c(Cl)c3)C(=O)C21` (configuration not stated), 2.24% (inactive); in that of `CCCOC(=O)Nc1sc2c(c1C(=O)OCC)CCC2`, 91.5% (active). Turning to `Cc1cc(C)nc(N=C(N)Nc2ccc(SC(F)F)cc2)n1`, the growth inhibition is 20% (inactive). In the case of `O=C(Cc1ccccc1)NNC1CC(=O)N(c2ccc(Br)cc2)C1=O` (configuration not stated) it was -0.3% (inactive); in that of `Cc1ccc(O)c(-c2cc(C(=O)Nc3c(C)n(C)n(-c4ccccc4)c3=O)[nH]n2)c1`, 2.72% (inactive); in that of `Cc1cc(N=Nc2ccc3ccccc3c2)ccc1O`, 100% (active). As for `O=C1C2N=NN(CC(=O)N3N=C(c4cccc5ccccc45)CC3c3ccccc3)C2C(=O)N1c1ccccc1` (configuration not stated), the growth inhibition was -9.34% (inactive). With `O=C(CN1CCCCCC1)Nc1ccc(Br)cc1Br`, the growth inhibition is 4.57% (inactive).

For `COc1cc(CCCN2C(=O)C(=O)NCC2CC2CCCCC2)cc(OC)c1OC` (configuration not stated), the growth inhibition was 2.58% (inactive). For `CC(C)CCn1c(=O)c(C(=O)NN=Cc2cccc(F)c2)c(O)c2ccccc21`, the growth inhibition is 99% (active).

Regarding `Cc1ccccc1C=Nn1c(C2CCCCC2)n[nH]c1=S`, the growth inhibition is -0.971% (inactive). Turning to `CCN(CC)c1ccc(C=NNC(=O)c2c[nH]c3ccccc23)cc1`, the growth inhibition is -5.72% (inactive). Consider `COc1ccc2c(c1)OC(O)(C(F)(F)C(F)F)CC2=O` (configuration not stated), for which the growth inhibition is 99.4% (active).

Turning to `O=S(=O)(N=C(c1ccccc1Cl)N1CCOCC1)c1ccccc1`, the growth inhibition was -1.9% (inactive).

On to `O=C(CNC(=O)c1ccco1)NN=Cc1ccc(O)cc1O`, for which the growth inhibition was 4.74% (inactive). As to `CCc1ccc2c(c1)C(=O)C[C@]1(CCCC(C)C1)O2` (some centres not stated), the growth inhibition was 5.31% (inactive). Consider `O=C(Nc1nnc(C2COc3ccccc3O2)o1)c1ccc(F)cc1` (configuration not stated), for which the growth inhibition was 90.2% (active). For the molecule `Oc1ccccc1C=NNc1nccnc1Cl`, the growth inhibition is 0.00308% (inactive).

Regarding `CC(=NNc1cccc(C(=O)O)c1)c1cc2ccccc2o1`, the growth inhibition was 5.08% (inactive). Then `CC(=O)c1cccc(NC(=O)C2COc3ccccc3O2)c1` (configuration not stated), with 8.46% (inactive); and `O=C(CNc1ccc2ccccc2c1)NN=Cc1ccc(C(=O)O)cc1`, with 1.63% (inactive); and `COc1ccc(-c2nc(N)ncc2-c2ccc(Cl)cc2)c(O)c1`, with -8.46% (inactive).

With `Cn1cccc1CC(=O)NN=Cc1ccco1`, the growth inhibition is -0.545% (inactive). With `COCc1cc(C)nc(OCC(=O)NN=Cc2ccc(C)cc2)c1C#N`, the growth inhibition was 3.45% (inactive). In the case of `Cc1ccc(C=NNC(=O)CSc2nc3ccccc3c(=O)n2-c2ccccc2)s1` it was -33.9% (inactive). As for `Fc1ccc(-c2ccc(C=Nn3cnnc3)o2)cc1`, the growth inhibition was 3.75% (inactive). In the case of `CC(C)C(=NNc1ccccc1[N+](=O)[O-])c1ccccc1`, the growth inhibition is 42.3% (inactive). Take `O=c1ccnc(Nc2ccc(Cl)cc2)[nH]1`: the growth inhibition is -0.107% (inactive).

Take `CC(=NNC(=O)c1cc(-c2ccc(Br)s2)[nH]n1)c1ccncc1`: the growth inhibition was -6.85% (inactive). On to `COC(=O)c1ccc(C23CC4(C2)C(CN(Cc2cccnc2)C4c2ccccc2)C3c2ccc(Cl)nc2)cc1` (configuration not stated), for which the growth inhibition was 8.61% (inactive).

As to `O=C(NN=Cc1ccsc1)c1cc(-c2cccs2)nc2ccccc12`, the growth inhibition was -4.48% (inactive). As to `CC(C)CNC(=S)NC(=O)c1ccc(Cl)cc1`, the growth inhibition is 91.1% (active). `COc1cccc(C2C3=C(N=c4sc(=Cc5cccc(O)c5)c(=O)n42)c2ccccc2CC3)c1OC` (configuration not stated): the growth inhibition is -7.58% (inactive). With `COc1cc(C(=O)NCC(=O)NN=C(C)Cc2ccccc2)cc(OC)c1OC`, the growth inhibition is 1.68% (inactive).

With `Cc1c(CN2CCC(CO)(CCOc3ccccc3)CC2)[nH]c2ccc(Cl)cc12`, the growth inhibition is 95.4% (active). Then `COc1ccc(S(=O)(=O)Nc2cccc3c2OC(CN(C)Cc2ccc(Cl)c(Cl)c2)C(C)CN(C(C)CO)C3=O)cc1` (configuration not stated), with 11.2% (inactive). As for `CCOc1ccccc1C=NNC(=O)c1nnn(-c2nonc2N)c1CN1CCCCCC1`, the growth inhibition is 2.59% (inactive). Take `COc1ccc(-c2cc3ncccc3cn2)cc1`: the growth inhibition is 7.34% (inactive).

For the molecule `CCCc1ccc(OCC(=O)NNC(=S)NC(=O)c2ccco2)cc1`, the growth inhibition is 96% (active). In the case of `C[C@]12CCC3c4ccc(O)cc4CCC3C1CCC2OC(=O)CCC(=O)O` (some centres not stated), the growth inhibition was 1.18% (inactive). Take `OCCC1CC(O)C(O)[C@@]2(CCCc3ccccc3O2)O1` (some centres not stated): the growth inhibition is -2.74% (inactive) and 36.1% (inactive) and 95.4% (active). For `COc1ccc(C=CC2=CCN(Cc3ccc(OC)cc3)CC2)cc1`, the growth inhibition is 1.66% (inactive). Regarding `CN1CCSC1=CC=C1C(=O)N(C)C(=S)N1C`, the growth inhibition was -5.24% (inactive). Turning to `COC(=O)Cc1ccc(OCC(=O)NC2CCCC2)cc1`, the growth inhibition was 5.86% (inactive). Then `COc1c(N2CCN(C(=S)Nc3ccccc3F)C(C)C2)c(F)cc2c(=O)c(C(=O)O)cn(C3CC3)c12` (configuration not stated), with 100% (active). In the case of `CCC(=O)Nc1cccc(C2=NOC3(C2)CC(C(N)=O)N(C(=O)COc2ccc(Cl)cc2)C3)c1` (configuration not stated) it was 3.89% (inactive). In the case of `S=C(Nc1ccccc1)Nc1ccc2ccccc2c1` it was -7.81% (inactive); in that of `CC(=O)NC(Cc1ccccc1)C(=O)NC1CCN(c2ncccc2[N+](=O)[O-])CC1` (configuration not stated), 7.02% (inactive). On to `CCOc1cc(C=NNC(=O)C(O)(c2ccccc2)c2ccccc2)ccc1OC(=O)c1ccco1`, for which the growth inhibition was 0.814% (inactive).

As to `CC(C)(C)OC(=O)C1=C(CO)CS[C@@H]2[C@H](NC(=O)Cc3ccccc3)C(=O)N12`, the growth inhibition was 101% (active). With `O=C(Nc1nnc(-c2ccccc2)o1)c1cc(-c2cccs2)nc2ccccc12`, the growth inhibition was 96.3% (active). `CC(Oc1ccc2ccccc2c1)C(=O)NNC(=S)NC(=O)c1ccco1` (configuration not stated): the growth inhibition was 91.7% (active).

Turning to `O=C(ON=Cc1ccc(N2CCCCC2)c([N+](=O)[O-])c1)c1c(F)cccc1F`, the growth inhibition is -5.14% (inactive).

For `COc1ccc(Cl)cc1NC(=O)CN(C)C(=O)c1cc2ccccc2cc1OC`, the growth inhibition was -3.53% (inactive). Take `OCCN(Cc1ccccc1)Cc1ccc(Cl)cc1`: the growth inhibition was -6.5% (inactive).

Consider `Cc1ccccc1NC(=O)CSC(=O)c1ccccc1`, for which the growth inhibition is 5.32% (inactive).

As for `OCCC1CC(O)C(O)[C@]2(Cc3ccccc3O2)O1` (some centres not stated), the growth inhibition was -11.4% (inactive) and -1.82% (inactive) and 6.13% (inactive). As to `Cc1c(CCOC(=O)c2cc([N+](=O)[O-])ccc2Cl)sc[n+]1CCCCS(=O)(=O)[O-]`, the growth inhibition was -10.2% (inactive). Take `Cc1c(N2C(=O)CSC2=NN=Cc2ccccc2O)c(=O)n(-c2ccccc2)n1C`: the growth inhibition is 7.58% (inactive).

As for `COc1ccc(OC)c(C(C)NC(=S)Nc2ccc(S(=O)(=O)Nc3ncccn3)cc2)c1` (configuration not stated), the growth inhibition was 6.82% (inactive).

For the molecule `CC(C)(C)Oc1ncc(Br)c(OC(C)(C)C)n1`, the growth inhibition is 2.82% (inactive). Regarding `O=C(C=Cc1ccccc1Cl)Nc1ccncc1`, the growth inhibition was -22.9% (inactive). In the case of `Cc1ccc(SC(=NS(=O)(=O)c2ccc(Cl)cc2)c2ccccc2)cc1`, the growth inhibition was 60.7% (inactive). In the case of `COc1cc(C=NNC(=S)NCCN2CCOCC2)ccc1O`, the growth inhibition was 11.5% (inactive). In the case of `Cn1cc(Cl)c(C(=O)NNC(=S)Nc2cccc(Cl)c2)n1`, the growth inhibition was -5.85% (inactive). In the case of `O=S(=O)(c1ccccc1)c1nc(-c2ccccc2)oc1NCCCN1CCOCC1` it was 2.69% (inactive). Then `COc1ccc(NS(=O)(=O)c2ccc(NC(=S)NC(=O)CC(C)C)cc2)cc1`, with 88% (active); and `CC[C@@]12C(=O)N(c3cccc(F)c3)C(=O)N1C(c1ccc(Br)cc1)C1C(=O)N(C(C)(C)C)C(=O)C12` (some centres not stated), with -3.27% (inactive); and `COc1ccc(C=NNC(=O)CCc2n[nH]c(=O)[nH]c2=O)cc1OC`, with -0.0548% (inactive). Turning to `C=C[C@]1(C)CC(OC(=O)CSCCN(CC)CC)[C@]2(C)C(C)CC[C@]3(CCC(=O)C32)C(C)C1O` (some centres not stated), the growth inhibition is 99.9% (active) and 100% (active). Regarding `COC(=O)C1C[C@@]2(O)C(O)C(O)C(O)CC2N1Cc1cc(F)ccc1F` (some centres not stated), the growth inhibition is -1.93% (inactive).

`O=C(CC1CC=CCC(Cc2ccc(F)cc2)C(=O)OCC(Cc2ccccc2)NC1=O)NC(CO)Cc1ccccc1` (configuration not stated): the growth inhibition was 5.86% (inactive). As to `O=C(Cn1nc2ccccc2n1)NN=Cc1cc(Cl)cc([N+](=O)[O-])c1O`, the growth inhibition is 2.61% (inactive). `CCCC12CN3CCN(CC(C3)C1=NNC(=O)Nc1ccccc1)C2`: the growth inhibition is 1.17% (inactive).

For `O=C(NC(=S)Nc1ccc(S(=O)(=O)Nc2ncccn2)cc1)c1cccc(Br)c1`, the growth inhibition is -8.14% (inactive). For the molecule `COc1ccc(C(=O)NC(=S)Nc2ccccc2N2CCN(S(C)(=O)=O)CC2)cc1OC`, the growth inhibition was -0.518% (inactive). As to `COc1ccc(-c2cc(C3CCN(c4ncccc4[N+](=O)[O-])CC3)[nH]n2)cc1`, the growth inhibition is 100% (active).

Turning to `O=C1C(=O)N(CC2COc3ccccc3O2)c2ccccc21` (configuration not stated), the growth inhibition was -2.06% (inactive). `Cc1cc(=O)n2[nH]c(-c3cccc(Cl)c3)cc2n1`: the growth inhibition is -2.61% (inactive). In the case of `O=C(/C=C/c1ccco1)NC(=S)Nc1ccccc1Br` it was 90.7% (active); in that of `CCOc1ccc2ccccc2c1C=NNC(=O)CNC(=O)C(c1ccccc1)c1ccccc1`, 22.4% (inactive); in that of `N#CC(=C(O)CCl)c1nnc2n1CCCCC2`, 4.05% (inactive). On to `Cc1ccccc1C(=O)ON=C(N)c1ccncc1`, for which the growth inhibition is 6.35% (inactive).

As to `COc1cc(OC)c(S(=O)(=O)Nc2ccccc2C(=O)O)cc1S(=O)(=O)Nc1ccccc1C(=O)O`, the growth inhibition was 7.58% (inactive). On to `CC(C)C(NC(=O)c1ccc(Cl)cc1)C(=O)O` (configuration not stated), for which the growth inhibition was 0.934% (inactive). Take `COc1ccc(S(=O)(=O)N2CCN(c3ncnc4c(-c5ccccc5)nsc34)CC2)cc1`: the growth inhibition is 5.08% (inactive). In the case of `O=C(CCC(=O)Nc1ccc(F)cc1)NN=Cc1ccccc1` it was -1.26% (inactive). For `CCOC(=O)C1(CCOc2ccccc2)CCN(Cc2cc(OC)c(O)cc2Cl)CC1`, the growth inhibition was 4.94% (inactive). Regarding `Cc1ccc(N2C(=O)C3N=NN(CC(=O)N4N=C(c5cccc6ccccc56)CC4c4ccccc4)C3C2=O)cc1` (configuration not stated), the growth inhibition is -14.5% (inactive). In the case of `O=C(/C=C/c1ccc([N+](=O)[O-])o1)NNC(=O)c1ccc(F)cc1`, the growth inhibition is 98.7% (active).
